Compound activity: PubChem BioAssay, Paczesny and Yang Labs, IUPUI and University of Michigan
ST2 inh: inhibitors of human ST2 (IL1RL1) binding to IL-33, primary screen, biochemical, AlphaLISA | Interleukin-1 receptor-like 1 (Homo sapiens), Q01638 | AlphaLISA ST2-Fc/biotin-IL-33 interaction, 1 h | inhibition, % for hits at 17 µM | 78,000 compounds, 2.3% hits | AID 1259354, 2018; in the data active means inhibition above about 30%
Target sequence (Q01638 whole entry, looked up): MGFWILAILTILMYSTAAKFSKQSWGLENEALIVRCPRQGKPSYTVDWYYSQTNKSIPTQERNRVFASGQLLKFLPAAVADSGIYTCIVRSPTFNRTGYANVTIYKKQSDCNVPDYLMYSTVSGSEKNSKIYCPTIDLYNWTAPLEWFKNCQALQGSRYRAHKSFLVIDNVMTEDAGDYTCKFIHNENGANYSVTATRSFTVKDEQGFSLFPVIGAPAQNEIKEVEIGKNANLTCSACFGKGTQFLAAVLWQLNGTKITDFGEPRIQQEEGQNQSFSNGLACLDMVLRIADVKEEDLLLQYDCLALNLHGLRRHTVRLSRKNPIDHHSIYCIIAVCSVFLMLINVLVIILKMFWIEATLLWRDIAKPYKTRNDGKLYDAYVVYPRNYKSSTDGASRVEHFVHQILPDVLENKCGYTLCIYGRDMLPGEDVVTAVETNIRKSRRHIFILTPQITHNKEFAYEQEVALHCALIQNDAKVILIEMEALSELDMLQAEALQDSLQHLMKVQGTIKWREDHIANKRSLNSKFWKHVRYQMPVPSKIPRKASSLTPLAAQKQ
Starred values were filed as active, the others as inactive; i = inactive; ! = not active in a repeat. The entries come from a sample that favours hits as a whole.

SMILES	ST2 inh
Clc1ccc(CN2CCc3ccccc3C2)cc1Cl	i
Cc1ccc(OCC(=O)Nc2ccc(N3CCCC3)cc2)cc1C	59.0%*
COc1ccc2nc(SCCc3ccccc3)nc(C)c2c1	i
CCCNC(=O)c1cc2n(n1)C(C(F)(F)F)CC(c1ccc(Cl)c(Cl)c1)N2 (stereo not given)	i
CCN(CC)S(=O)(=O)c1ccc2oc(C(=O)N3CCCCC3)c(C)c2c1	i
COc1cc(C(=O)Nc2sc3c(c2C#N)CCC(C)C3)c(Br)c(OC)c1OC (stereo not given)	i
Cc1ccccc1OCCn1cc(C=C2C(=O)N(C)C(=O)N(C)C2=O)c2ccccc21	i
CS(=O)(=O)N(CC(=O)N1CCCCCC1)c1ccc(Cl)c(C(F)(F)F)c1	i
c1ccc(-c2ncn(CCN3CCCC3)c2-c2nc3ccccc3[nH]2)cc1	i
Cc1ccc(S(=O)(=O)N2CCc3ccccc32)cc1[N+](=O)[O-]	36.0%*
O=C(NCc1ccccc1)c1ccccc1-c1nc2ccccc2[nH]1	i
CC1=C(C(=O)Nc2ccccc2)C(c2cccnc2)n2nc(SCc3ccccc3)nc2N1 (stereo not given)	i
COc1cc(C2=N/C(=C\C=C\c3ccccc3)C(=O)O2)cc(OC)c1OC	30.0%*
N#C/C(=C/c1ccc(F)cc1)c1nc(-c2ccccc2)cs1	56.0%*
COc1cccc(C(=O)Nc2ccc(Nc3nc(C)cc(Nc4ccccc4)n3)cc2)c1	i
CCc1ccc(N2C(=O)c3ccccc3NC2c2cccc([N+](=O)[O-])c2)cc1 (stereo not given)	i
O=C(NCc1ccc(Cl)cc1)c1cccn1-c1nnc(N2CCCCC2)s1	i
Cn1c(Br)nc2c1c(=O)n(Cc1ccccc1)c(=O)n2C	i
Cc1ccc(S(=O)(=O)N2CCN(c3nc(-c4cccs4)cs3)CC2)cc1	32.0%*
COCc1nc(C)c(CNC(=O)CC2CCc3ccccc32)s1 (stereo not given)	i
COc1cc(/C=C(\C#N)c2nc3ccccc3s2)cc(OC)c1OC	34.0%*
COCC(=O)N1CCC(Oc2ccc(C(=O)NCCc3nc(C)cc(C)n3)cc2)CC1	i
COc1cc(C)c(NC(=O)c2ccc(F)cc2)cc1C(C)C	i
Clc1ccc(-c2cn3ccccc3n2)cc1	i
COc1ccc(-c2csc(/C(C#N)=C/c3ccc(Cl)cc3)n2)cc1	34.0%*
SMILES	ST2 inh
CCC1CN(C(=O)c2ccnc(OC)c2)CCC(=O)N1Cc1ccccc1 (stereo not given)	i
O=C1NC(=Nc2ccccc2Cl)SC1(CO)CO	i
CCN(CC)c1ccc(NC(=O)CCN2C(=O)c3ccccc3C2=O)cc1	i
COc1ccc2nc3oc(C(=O)N4CCOCC4)cc3cc2c1	i
COC(=O)C1CCN(C(c2ccc(C)cc2)c2sc3nc(C)nn3c2O)CC1 (stereo not given)	i
CCOc1ccc(-n2c3nc(=O)n(C)c(=O)c-3cc3ccccc32)cc1	i
COc1ccc2nc3sc(C(=O)NCc4ccccc4OC)cc3cc2c1	i
COc1cccc(NC(=O)/C(C#N)=C\c2cn(Cc3ccc(F)cc3)c3ccccc23)c1	i
Cc1cc(Nc2ccccc2)nc(Nc2ccc(NC(=O)c3ccc(F)cc3)cc2)n1	i
O=C1c2ccc(Br)cc2C(=O)N1CCO	i
CC(C)Cc1cc(CNC(=O)c2cc(C3CC3)[nH]n2)on1	i
COc1ccc(NC(=O)CCC2CCCN(C3CCOCC3)C2)cc1Cl (stereo not given)	i
CCSCCOC(=O)C1=C(C)NC2=C(C(=O)C(C(=O)OC)C(C)C2)C1c1ccc(Cl)cc1 (stereo not given)	i
COCc1cc(C)nc(N2CCCCC2)c1C#N	i
CCCOc1ccc(/C=C2\N=C(c3cccc([N+](=O)[O-])c3)OC2=O)cc1OC	i
CCc1ccc2nc(N3CCC(C(=O)NCCN4CCOCC4)CC3)sc2c1	i
Cc1nc2c(c(NC(C)Cc3ccsc3)n1)CNC2 (stereo not given)	i
CCCCNC(=O)c1oc2ccc(S(=O)(=O)N(C)C3CCCCC3)cc2c1C	i
O=C(Nc1cccc([N+](=O)[O-])c1)c1cccc(S(=O)(=O)N2CCOCC2)c1	i
Cc1ccc(N2C(=O)c3cccnc3C2=O)c(C)c1	i
CCN(CC)Cc1c(O)ccc2cc(-c3nc4ccccc4[nH]3)c(=O)oc12	i
CC1CCN(Cc2c(O)ccc3c(=O)c(-c4ccc(Cl)cc4)coc23)CC1	i
CCOc1ccc(NC2=CC(=NS(=O)(=O)c3ccc(OCC)cc3)c3ccccc3C2=O)cc1	93.0%*
COC(=O)c1ccc(-c2ccc(-c3nc4sc5c(c4c(=O)[nH]3)CCCC5)o2)cc1	i
CC1CCC2C(C1)c1sc(=O)[nH]c1SC2(C)C (stereo not given)	i
SMILES	ST2 inh
CCOC(=O)c1cnc2c(Cl)cccc2c1Nc1cccc(C(C)=O)c1	i
O=C(O)c1cc(-c2c[nH]c3ccccc23)n[nH]1	i
CCOc1cc(C2C(C#N)=C(N)OC3=C2C(=O)CC(C)(C)C3)ccc1O (stereo not given)	i
Cn1c2nc3ccc(Br)cc3c-2nc2ccccc21	37.0%*
CC(=O)c1ccc(C(=O)Nc2ccc(S(=O)(=O)Nc3cc(C)on3)cc2)cc1	i
CCOc1ccc(C(=O)Nc2cccc(OCc3cc(=O)n4cc(Cl)ccc4n3)c2)cc1	31.0%*
CCCNC(=O)CSc1nc2nc(C)c(Cc3ccc(C)cc3)c(C)n2n1	i
Cc1cccc(CCNS(=O)(=O)c2ccc3c(c2)CCN3C(=O)C2CC2)c1	i
Cc1cc(-c2ccccc2)c(C#N)c(N)n1	i
CC(C)c1ccc(C2CC(c3ccc(Cl)cc3)Nc3ncnn32)cc1 (stereo not given)	i
CCN1CCc2c(sc(NC(=O)c3ccc(Cl)cc3)c2C(=O)OC)C1	89.0%*
CCN(CC)/C(=C\C(=O)c1ccc([N+](=O)[O-])cc1)c1ccccc1	31.0%*
O=C(O)c1ccccc1-c1c(-c2ccccc2)ncn1Cc1cccnc1	i
CC1CC(=O)C2=C(CCC3(O)C2C(=O)c2cccc(O)c2C3O)C1 (stereo not given)	31.0%*
O=C1NN(c2ccc(Cl)c(Cl)c2)C(=O)/C1=C\c1ccc(-c2cccc(C(=O)O)c2)o1	i
CCc1nnc(CN(CC)C(=O)CSc2nnc(C)s2)o1	i
Cc1ccc([N+](=O)[O-])cc1N1C(=O)/C(=C\c2ccccc2)N=C1c1ccccc1	40.0%*
Cc1cc(/C=C2\C(=O)NC(=O)N(C)C2=O)c(C)n1-c1ccc(F)c(Cl)c1	46.0%*
Cc1ccc(-n2nc3ccc(NC(=O)COc4ccccc4)cc3n2)cc1Cl	i
Cc1cc(CNC(=O)CN(C)C2CCS(=O)(=O)C2)c2[nH]c(C)c(C)c2c1 (stereo not given)	i
C=CCC1c2cccc(C(=O)O)c2C(=O)N1c1cccc(OC)c1 (stereo not given)	i
CCc1cc2c(Nc3ccncc3)ncnc2s1	i
COc1ccc(C2CC(c3cccs3)=NN2S(=O)(=O)c2ccc(C)cc2)cc1 (stereo not given)	32.0%*!
CC(C)c1nnc(NC(=O)c2ccc(Br)cc2)s1	i
CCOC(=O)c1c(NC(=O)c2ccccc2)sc2c1CCN(C(C)C)C2	i
Cc1cccc2oc(-c3cc(N=Cc4ccc([N+](=O)[O-])cc4)ccc3O)nc12	30.0%*
CC1=CC(=NS(=O)(=O)c2cccc([N+](=O)[O-])c2)C=CC1=O	i
Oc1oc(-c2ccc(Br)cc2)nc1C=Nc1ccccn1	i
CN(Cc1ccccc1)C(=O)C1c2ccccc2C(=O)N2CCc3ccccc3C12 (stereo not given)	i
N#Cc1ccccc1N=Cc1cc2c(cc1[N+](=O)[O-])OCO2	i
